# In PubChem BioAssay (Tox21):
# Inconclusive results are not listed. Unmarked numbers belong to inactive results. Calls come from the whole dose curve.
# Assay: qHTS assay to identify small molecule agonists of H2AX - cell viability counter screen (AID 1224847); note: top concentration of the series differs between compounds; nearly all actives have a fitted effect of over 30% in size
# Conditions: CHO-K1 viability, CellTiter-Glo luminescence, 3 h; series mostly up to 154 µM; activity change, negative = cytotoxicity: at the top concentration
# Source text: National Center for Advancing Translational Sciences [NCATS]
# NIH Chemical Genomics Center [NCGC]
# U.S. Environmental Protection Agency [EPA]
# National Institutes of Environmental Health Sciences [NIEHS]
# National Toxicology Program [NTP]
# U.S. Food and Drug Administration [FDA]
# HTRF phospho-H2AX (Ser139) assay (Cisbio Bioassays, US) enables the quantitative detection of the histone variant H2AX when phosphorylated on serine 139. When double-stranded DNA breaks, either by ionizing radiation or endogenous physiological processes, H2AX becomes phosphorylated at Ser139. This phospho-Ser139 serves as a sensitive biomarker for the detection of such breaks, localizing the site of DNA repair. So, HTRF phospho-H2AX Ser139 is a pertinent assay to study genome stability, the cell cycle, DNA repair, and it serves as a biomarker for cancer, and to understand aging. Wild type CHO-K1 cells were used to identify the inducers of Phospho-H2AX Ser 139 from the Tox21 compound collections. Also cytotoxicity of the Tox21 10K compound library against the CHO-K1 cell line was tested by measuring the cell viability using CellTiter-Glo assay (Promega, Madison, WI).
# Tox21 Assay Protocol Summary:
# The CHO-K1 cells suspended in culture medium containing 10% FBS were dispensed at 1000 cells/ 3 ul/well in 1536-well white wall/solid bottom plates (Greiner Bio-One North America, NC) using a Multidrop Combi (Thermo Fisher Scientific Inc., Waltham, MA). After the assay plates were incubated at 37C overnight, 23 nl of compounds at 15 concentrations (from 5-48 columns) or positive control (from 1 to 4 columns) were transferred to the assay plates using a Pintool station (Wako, San Diego, CA) into each well resulting in a final DMSO concentration of 0.76%. After 3hr incubation at 37C, 3 uL/well CellTiter-Glo luminescent cell viability reagent (Promega Corporation, Madison, WI) was added using a Flying Reagent Dispenser (FRD) (Aurora Discovery, CA). After incubation at room temperature for 30 min, the luminescence intensity was read using a ViewLux plate reader (PerkinElmer, Waltham, MA).
# % is set by controls: 0 for no effect and ±100 for the full control effect.
row,SMILES,"activity change, negative = cytotoxicity"
1,CC(C)=CCC/C(C)=C\C#N,3.46%
2,C=CC(=O)OCCOCCOCC,1.35%
3,CN(C)c1cc(NC(=O)CNC(C)(C)C)c(O)c2c1C[C@H]1C[C@H]3[C@H](N(C)C)C(=O)C(C(N)=O)=C(O)[C@@]3(O)C(=O)C1=C2O,-5.96% [at 70.9 µM]
4,NS(=O)(=O)c1cc2c(cc1C(F)(F)F)NCNS2(=O)=O,-2.39% [at 70.9 µM]
5,N=C(N)S(=O)O,-1.87%
6,COc1cnc(NS(=O)(=O)c2ccc(N)cc2)nc1,1.18% [at 70.9 µM]
7,O=Cc1ccccc1S(=O)(=O)O,6.35%
8,CCN1CCN(C(=O)N[C@@H](C(=O)N[C@@H]2C(=O)N3[C@@H]2SC(C)(C)[C@H]3C(=O)O)c2ccccc2)C(=O)C1=O,-0.401% [at 70.9 µM]
9,COc1cc(C(=O)NC2CCCNC2)cc(OC)c1OC (stereo not given),5.8% [at 70.9 µM]
10,C=CC(C)(CCC=C(C)C)OC(=O)C(C)C (stereo not given),-1.25%
11,CC(C)C[P+](C)(CC(C)C)CC(C)C,3.13%
12,C/C(=N\O)c1ccc(OCC(=O)N2CCCCC2)cc1,-1.61% [at 70.9 µM]
13,C[C@H]1COc2c(C3(N)CC3)c(F)cc3c(=O)c(C(=O)O)cn1c23,4.35% [at 70.9 µM]
14,CC(C)(O)c1ccc(C(C)(C)O)cc1,-0.623%
15,CC(=O)OCC(=O)[C@@]1(O)CC[C@H]2[C@@H]3CCC4=CC(=O)C=C[C@]4(C)[C@H]3[C@@H](O)C[C@@]21C,1.47% [at 70.9 µM]
16,Cc1ccc(OC(=O)CC(C)C)cc1,0.547%
17,CC1(C)CC(N)CC(C)(C)N1,-0.11%
18,C/C=C(\C)C(=O)OC/C=C(\C)CCC=C(C)C,-8.88%
19,O=C[C@@H](O)[C@H](O)[C@H](O)CO,0.3%
20,COC(C)(C)CC(C)=O,2.25%

row,SMILES,"activity change, negative = cytotoxicity"
1,CNCCc1ccccn1,0.246% [at 70.9 µM]
2,COc1cc(NS(=O)(=O)c2ccc(N)cc2)ncn1,0.469% [at 70.9 µM]
3,CC1(C)C(=O)C(C)(C)C1=O,8.97%
4,CCCCCCCCC1CO1 (stereo not given),-2.67%
5,CNC(=O)c1c(I)c(NC(C)=O)c(I)c(C(=O)O)c1I,0.587% [at 70.9 µM]
6,O=C(O)CCC(=O)Nc1ccc(S(=O)(=O)Nc2nccs2)cc1,-2.26% [at 70.9 µM]
7,CCCC[O][Al]([O]CCCC)[O]CCCC,1.53%
8,NNC(=O)CCCCC(=O)NN,1.47%
9,C=CCN1CCc2nc(N)sc2CC1,2.61% [at 70.9 µM]
10,CC(=O)/C=C/C=C1/C2CCC(C2)C1(C)C (stereo not given),-4.5% [at 70.9 µM]
11,CC(=O)OC1CCC(C(C)(C)C)CC1 (stereo not given),-3.56%
12,C[C@@H]1CCC[C@H](C)N1CCCC(O)(c1ccccc1)c1ccccn1 (stereo not given in full),-3.1% [at 70.9 µM]
13,CCCCCCCCCCCBr,1.65% [at 70.9 µM]
14,O=C1CC2(CCCC2)CC(=O)N1CCNCC1COc2ccccc2O1 (stereo not given),0.679% [at 70.9 µM]
15,CCc1ccc(CC)cc1,2.37%
16,CCCCS,2.63%
17,CC(C)(C)C(=O)NCCCC(=O)O,1.23% [at 70.9 µM]
18,Cc1ccc(S(=O)(=O)NC(=O)NN2CC3CCCC3C2)cc1 (stereo not given),-0.92% [at 70.9 µM]
19,CCCCC(O)/C=C(C)/C=C/C=C/C(=O)N1CCCC1=O (stereo not given),-0.932% [at 70.9 µM]
20,CC(CC(=O)Cl)CC(C)(C)C (stereo not given),-1.8%
